103 compounds from PubChem BioAssay AID686978 (National Center for Advancing Translational Sciences (NCATS), 2013) can be followed below.

Several values for one entry are separate records, joined by “and”; a condition that tells them apart may be missing. Equal entries are not always repeated. Screen size: about 420,000 compounds; about 64,000 (15%) were called active. Where a call stands in place of a potency, no number is given. Inconclusive results (about 27%) are left out. Only a selection was taken, and actives are over-represented in it overall. A number with no mark means an inactive call. The call rests on the fitted dose curve; in most records, active means well fitted inhibition curve with a large enough effect; inconclusive means small, poorly fitted or top-dose-only effect; inactive means flat fitted curve, though single readings scatter.
Potency means the concentration at half of the fitted maximal effect.

The nature of the experiment: qHTS for Inhibitors of human tyrosyl-DNA phosphodiesterase 1 (TDP1): qHTS in cells in absence of CPT. Further: nearly all actives have a fitted effect of over 55% in size. The settings on record: DT40 Tdp1-/- hTDP1 cells, no CPT, ATP luminescence, 48 h; series mostly up to 46.2 µM. In a few lines:
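Cells were dispensed at 400 per well, compounds added by pin tool, plates incubated ≥48 hr at 37 °C, then CellTiter-Glo added for 30 min at room temperature before luminescence reading. Line: DT40 Tdp1-/- complemented with hTDP1; camptothecin omitted.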
A general note: Quantitative high-throughput screening tests each substance at several concentrations.
As for `CC(C)Nc1nc(Cl)nc(NC(C)C)n1`, the Potency result was “inactive”.

With `COC(=O)C1=C(c2ccc(Cl)c(C(F)(F)F)c2)C[C@@H]2CC[C@H]1N2C(=O)NC1CC1`, the Potency is 10.3 µM (active). Consider `Cc1ccccc1N1C(=O)NC(=O)/C(=C\c2cc(C)n(C)c2C)C1=O`, for which the Potency result is “inactive”. For the compound `C[C@]12CCC3C(CC[C@H]4[C@H](O)[C@H](O)CC[C@]34C)C1CC[C@@H]2O` (stereo partly drawn), the Potency result is “inactive”. Regarding `Cc1ccc(C)c(NS(=O)(=O)c2ccc(OCC(=O)NCc3cccnc3)cc2)c1`, the Potency entry is “inactive”. As to `CCN1CCN(Cc2cc(OC)c3c(c2)OCO3)CC1`, the Potency entry was “inactive”. On the same count and under the same terms, the entry for `Cc1c(Oc2cc(NN3CCCCC3)c([N+](=O)[O-])cc2[N+](=O)[O-])cccc1[N+](=O)[O-]` is “inactive”; for `O=C(c1cc(S(=O)(=O)N2CCOCC2)ccc1F)N1CCC2(CC1)OCCO2` it is “inactive”; for `O=c1[nH]c(=O)n(CCc2ccccc2)c(O)c1/C=N/N1CCOCC1` it is “inactive”. In the case of `N=c1ccccn1Cc1ccccc1`, the Potency entry is “inactive”. As for `NCCc1ccc(S(=O)(=O)F)cc1`, the Potency result is “inactive”. As to `COc1cccc(C(c2nnnn2-c2ccc3c(c2)OCCO3)N2CCC3(CC2)C(=O)NCN3c2ccccc2)c1OC` (stereo not drawn), the Potency is 16.4 µM (active).

With `CCCCCn1c(=O)c(C(=O)Nc2c(C)n(C)n(-c3ccccc3)c2=O)c(O)c2ccccc21`, the Potency was 4.61 µM (active). The same measure, in the same setting: as for `COC(=O)CN(CCCl)P1(=O)OCCCN1CCCl` (stereo not drawn), the entry is “inactive”. For `CN(C)C(=O)Oc1cc(=O)n2c3c(cccc13)CCC2`, the Potency entry was “inactive”. For `Cc1ncsc1CCCl`, the Potency entry is “inactive”. `Cc1ccc(NC(=O)N(Cc2ccc3c(c2)OCO3)C2CCN(Cc3ccccc3)CC2)cc1F`: the Potency is 23.1 µM (active).

As for `COC(=O)CN1C(=O)C2(C(C(=O)OC)=C(N)Oc3ccccc32)C2=C1CC(C)(C)CC2=O` (stereo not drawn), the Potency entry is “inactive”. As for `c1ccc(CCN2CCC3(CC2)OCCO3)cc1`, the Potency result is “inactive”. For the compound `Clc1ccc([C@@H]2C[C@H]3CC[C@@H]2N3)cn1`, the Potency result is “inactive”. Regarding `O=c1[nH]c(=O)n(Cc2ccccc2)c(O)c1/C=N/Nc1c(F)c(F)c(F)c(F)c1F`, the Potency entry was “inactive”. Still for that read-out and setting: the entry for `Cc1nc2ccc(N3CCN(C)CC3)cc2nc1C` is “inactive”; for `c1ccc(Cc2nn3c(Cn4cnc5ccccc54)nnc3s2)cc1` it is 23.1 µM (active). Consider `CCCC[N+]1(C)C2CC(OC(=O)C(CO)c3ccccc3)CC1C1OC12` (stereo not drawn), for which the Potency entry was “inactive”. In the case of `CN1CCN(c2cc(N3CCNCC3)ccc2[N+](=O)[O-])CC1`, the Potency was 7.31 µM (active). On to `Cc1cc(=O)oc2c(C)c(OCC(=O)N3CCN(Cc4ccc5c(c4)OCO5)CC3)ccc12`, for which the Potency result was “inactive”.

Consider `CO[C@@H]1C[C@@H](C[C@H]2CC[C@H](C)[C@@H]([C@@H](C)C(=O)O)O2)O[C@]2(O[C@](C)([C@H]3CC[C@@](C)(C4OC([C@H]5O[C@@](O)(CO)[C@H](C)C[C@@H]5C)C[C@@H]4C)O3)C[C@H]2C)[C@@H]1C` (stereo partly drawn), for which the Potency was 0.588 µM (active). With `CC[N+]1(C)CCCC(OC(=O)C(O)(c2ccccc2)c2ccccc2)C1` (stereo not drawn), the Potency result was “inactive”. Take `CCOC(=O)[C@]12Cc3cc(OC)ccc3[C@H]1N(C(C)C)C(=O)c1ccccc12`: the Potency was 6.51 µM (active). Consider `COc1ccc(-n2c(-c3ccccc3)nc3ccccc3c2=O)cc1`, for which the Potency is 13 µM (active).

For the compound `O=C(c1cc2nc(-c3ccccc3)cc(-c3ccccc3)n2n1)N1CCC2(CC1)OCCO2`, the Potency was 23.1 µM (active). For the compound `CN(C)c1nc(N(C)C)nc(N(C#N)CCCl)n1`, the Potency result was “inactive”.

Regarding `CCCCC(=O)N/N=C/c1c(O)n(CC)c(=S)n(CC)c1=O`, the Potency is 10.3 µM (active). For the compound `Cc1ccc(OC(=O)N(C)C[C@@H]2OCc3cnnn3CCCC(=O)N([C@H](C)CO)C[C@@H]2C)cc1`, the Potency entry is “inactive”. Take `COC(=O)C1=C(c2ccc(C(C)=O)cc2)C[C@@H]2CC[C@H]1N2C(=O)NCCNC(C)=O`: the Potency entry is “inactive”. On the same count and under the same terms, the entry for `CN(C)CCCN=Cc1c(O)n(Cc2ccco2)c(=O)[nH]c1=O` is “inactive”; for `ClC(Cl)(Cl)c1ccccc1` it is “inactive”.

With `NC(=O)Cn1cc(C(=O)c2ccccc2F)c2ccccc21`, the Potency entry was “inactive”. For the compound `c1ccc(CC2CCCCN2)cc1` (stereo not drawn), the Potency entry is “inactive”. For `Cn1cc(/C=C/c2nc3ccccc3c(=O)n2-c2ccccc2)c2ccccc21`, the Potency was 8.2 µM (active). With `COC(=O)C(O)(c1ccc(NC(=O)c2ccco2)c(OC)c1)C(F)(F)F` (stereo not drawn), the Potency entry was “inactive”. Turning to `COc1ccc2cc1Oc1ccc(cc1)C[C@H]1c3cc(c(OC)cc3CCN1C)Oc1c(O)c(OC)cc3c1[C@H](C2)N(C)CC3`, the Potency is 8.2 µM (active).

With `CN1CCC(N(C)Cc2cccnc2)CC1`, the Potency entry was “inactive”.

As to `CC(=O)c1c(O)c(C)c(O)c(Cc2c(O)c3c(c(C(=O)/C=C/c4ccccc4)c2O)OC(C)(C)C=C3)c1O`, the Potency is 8.91 µM (active) and 19.8 µM (active) and 13.3 µM (active).

Regarding `COc1cc2c(cc1OC)[C@@H]1C(=O)c3ccc(O)c(CC=C(C)C)c3OC1CO2` (stereo partly drawn), the Potency entry was “inactive”. Still for that read-out and setting: as for `C[N+]1(C)CCOC(O)(c2ccc(-c3ccc(C4(O)C[N+](C)(C)CCO4)cc3)cc2)C1` (stereo not drawn), the entry is “inactive”; as for `CCOP(=O)(OCC)C(NC(=O)c1ccc(OC)cc1)C(Cl)(Cl)Cl` (stereo not drawn), “inactive”; as for `O=C(COc1ccccc1Cl)Nc1ccc2nc(SCC(=O)N3CCCC3)sc2c1`, 16.4 µM (active). For `COc1ccccc1NC(=O)N1C[C@@H]2C[C@@H](C1)c1cccc(=O)n1C2`, the Potency result is “inactive”. As for `C1CC[C@H]([C@@]23C[C@H](C[C@H]4CCCN[C@H]42)[C@@H]2CCCCN2C3)NC1`, the activity change, negative = growth inhibition is -7.17% [at 9.04 µM].

As for `Cc1ccc(Cl)cc1N1CCN(C(=O)C2CCC(CNS(=O)(=O)c3cccs3)CC2)CC1` (stereo not drawn), the Potency was 18.4 µM (active). For the compound `CC1CC=CCC12C(=O)NC(=S)NC2=O` (stereo not drawn), the Potency entry is “inactive”. Regarding `CN1CCN(Cc2ccc(OC(F)(F)F)cc2)CC1`, the Potency entry is “inactive”.

For `CCN1C(=O)C(=Cc2c(C)n(CC(=O)NCC3CCCO3)c3ccccc23)C(=O)N(CC)C1=S` (stereo not drawn), the Potency result is “inactive”. For the compound `COc1ccccc1C1=NCc2nnc(CSC)n2-c2ccc(Cl)cc21`, the Potency entry is “inactive”. Consider `O=C(NCC(c1cccnc1)N1CCN(c2ccccc2)CC1)Oc1ccccc1` (stereo not drawn), for which the Potency result was “inactive”. As to `COC(=O)C1=C(c2ccc(OCc3ccccc3)cc2)C[C@@H]2CC[C@H]1N2C(=O)NCc1ccc(Cl)cc1`, the Potency was 16.4 µM (active). Consider `N#Cc1c(Cl)c(Cl)c(Cl)c(C#N)c1Cl`, for which the Potency is 25.1 nM (active) and 517 nM (active). On to `OC[C@@H]1CN(Cc2ccncc2)C[C@H](n2cnc3c(N4CCN(c5ccccc5)CC4)ncnc32)O1`, for which the Potency was 2.91 µM (active). Take `CCOC(=O)c1c(N)n(CCN2CCOCC2)c2nc3ccccc3nc12`: the Potency entry is “inactive”. Turning to `COc1cccc(-c2nc3ccc(N4CCN(C)CC4)cc3[nH]2)c1`, the Potency result is “inactive”. `c1ccc(C(CN2CCCCC2)c2ccccc2)cc1`: the Potency result was “inactive”.

As to `O=C1CC(=O)N(Cc2ccccc2)C(=O)N1CCCCCCN1C(=O)CC(=O)N(Cc2ccccc2)C1=O`, the Potency entry is “inactive”.

Consider `O=C(NCC1=C(c2ccc3ccccc3c2)C[C@@H]2CC[C@H]1N2Cc1ccco1)c1cccs1`, for which the Potency is 23.1 µM (active). As to `CC(=O)N(C1=NCCCS1)c1ccccc1F`, the Potency result is “inactive”. Regarding `CC[C@]1(O)C(=O)OCc2c1cc1n(c2=O)Cc2cc3ccccc3nc2-1`, the Potency was 0.0211 µM (active). `CCOC(=O)[C@]12Cc3ccccc3[C@H]1N(C1CCCCC1)C(=O)c1cc(OC)ccc12`: the Potency was 3.66 µM (active).

On to `O=C(O)CCn1cc(C=C2C(=O)NC(=S)NC2=O)c(-c2cccc(Br)c2)n1`, for which the Potency result is “inactive”.

As for `O=C(Nc1cccc2ccccc12)N1CCC2(CC1)OCCO2`, the Potency result is “inactive”.

As for `NC(=O)Nc1cccc(C(F)(F)F)c1`, the Potency result was “inactive”. As for `CNC(=O)N(C)c1nnc(C(C)(C)C)s1`, the Potency entry is “inactive”.

`COc1cccc(N2C(=O)NC(=O)/C(=C\c3cn(C)c4ccccc34)C2=O)c1`: the Potency result was “inactive”. `CC(=O)N1CN2CN(C(C)=O)CC(C(=O)c3ccc(Br)cc3)(C2)C1`: the Potency result is “inactive”. As to `CCOCCc1c(O)[nH]c(=S)[nH]c1=O`, the Potency entry is “inactive”. Same read-out and setting: as for `O=C(Nc1cccc(OC(=O)N2CCCCC2)c1)N1CCOCC1`, the figure is 5.8 µM (active); as for `O=C(c1ccccc1[N+](=O)[O-])N1CCC2(CC1)OCCO2`, “inactive”; as for `OCC#CC[N+]1(CC#Cc2ccccc2)CCCC1`, “inactive”. For `CN(c1ccccc1)c1ccc([N+](=O)[O-])c2nonc12`, the Potency is 16.4 µM (active). With `CCOC(=O)c1c(C)c(C(=O)N2CCC3(CC2)OCCO3)c(C)n1CC`, the Potency entry was “inactive”. Regarding `CN1CCc2cc3c(cc2[C@H]1[C@@H]1OC(=O)c2c1ccc1c2OCO1)OCO3`, the Potency result is “inactive”.

Turning to `CC(C)c1c(CN(C)C(C)Cc2ccccc2)n(C)n(-c2ccccc2)c1=O` (stereo not drawn), the Potency result was “inactive”. Regarding `CCOC(=O)C(O)(c1ccc(N)c(OC)c1)C(F)(F)F` (stereo not drawn), the Potency result was “inactive”. On to `N#CC1=C(N)Oc2c(c(=O)oc3ccccc23)C1c1ccccc1OC(=O)c1cccs1` (stereo not drawn), for which the Potency is 23.1 µM (active).

On to `CC(=NCc1ccc2c(c1)OCO2)c1c(O)[nH]c(=O)[nH]c1=O`, for which the Potency result is “inactive”. Same read-out and setting: the entry for `O=C(CN1CCCC1=O)NCCc1ccccc1` is “inactive”; for `COc1ccc(-c2cc(NC=O)c3ncc(-c4cc(OC)c(OC)c(OC)c4)n3c2)c(OC)c1` it is 0.82 µM (active); for `CCOP(=S)(OCC)SCOC(=O)NCC(=O)OC` it is “inactive”.

On to `O=C(Nc1ccc(Cl)cc1C(=O)c1ccccc1)c1cc(Cl)cc(Cl)c1`, for which the Potency result was “inactive”.

As to `O=C(C1CCN(S(=O)(=O)c2ccc(Br)s2)CC1)N1CCN(c2ccccc2)CC1`, the Potency is 20.6 µM (active). As for `COc1ccc(C2Oc3c(I)c(OC)cc(OC)c3CC2O)cc1OC` (stereo not drawn), the Potency entry is “inactive”.

With `CCCC(C)n1[nH]c(=O)c2c1NC(=O)CSC2c1ccc(OC)c(OC)c1` (stereo not drawn), the Potency entry was “inactive”. As for `O=c1c2ccccc2nc(/C=C/c2ccc(F)cc2)n1-c1ccccc1O`, the Potency is 16.4 µM (active). As to `O=C1NC(=O)N(CCc2ccc(F)cc2)C(=O)/C1=C/C=C/c1ccccc1`, the Potency is 6.51 µM (active). In the case of `c1ccc(CCCCN2CCC(c3ccccc3)CC2)cc1`, the Potency is 11.9 µM (active) and 18.4 µM (active). Still for that read-out and setting: the entry for `COc1ccc(N=Cc2c(O)n(C)c(=O)[nH]c2=O)cc1` is “inactive”. Still for that read-out and setting: the entry for `CN(C)C(=O)NC(O)C(Cl)(Cl)Cl` (stereo not drawn) is “inactive”. Turning to `CCc1nnc(NS(=O)(=O)c2ccc(N=Cc3c(O)n(-c4ccccc4)c(=O)[nH]c3=O)cc2)s1`, the Potency result is “inactive”. As for `COc1ccccc1-n1c(O)c(C=NC2CC2)c(=O)[nH]c1=O`, the Potency result is “inactive”.

On to `O=C(CN1CCCCC1)Nc1ccc(Br)cc1C(=O)c1ccccc1Cl`, for which the Potency entry was “inactive”.

For `CC1CCCCN1Cc1cccnc1` (stereo not drawn), the Potency result was “inactive”. For the compound `COC(=O)C1=C(c2ccccc2)C[C@@H]2CC[C@H]1N2C(=O)N1CCCCC1`, the Potency is 6.51 µM (active). Turning to `CCOP(=O)(OCC)C(Nc1cccc(C)c1)c1ccc(F)cc1` (stereo not drawn), the Potency is 16.4 µM (active). For the compound `COc1ccccc1OC(=O)c1ccc(C)c(S(=O)(=O)N2CCOCC2)c1`, the Potency result is “inactive”.
